Screening data deposited in PubChem BioAssay by National Center for Advancing Translational Sciences (NCATS).
SARS PLpro yeast: inhibitors of SARS-CoV papain-like protease in yeast; Potency, µM (titrated, usually from 32.9 µM), hits mostly activators; 330,000 tested, 0.19% active; S. cerevisiae expressing SARS-CoV PLpro, growth rescue; calls by dose curve; further: nearly all actives have a fitted effect of over 55% in size
FMDV antiviral: antivirals against foot and mouth disease virus | FMDV antiviral cell-based qHTS | Potency, µM (highest dose often 57.9 µM), usual class: inhibitors | 410,000 tested, 1.2% active | AID 1159524; calls by dose curve; tested in HEK293T cells; further: read-out not given here; nearly all actives have a fitted effect of over 45% in size
HCMV antiviral: inhibitors of human cytomegalovirus; HFF cells, HCMV-luciferase reporter, 72 h; hits give low values; activity change, negative = inhibition, % at 57.5 µM; 410,000 tested, 4.5% active; AID 1259415; in the data active means activity change below about -60%; inconclusive means no clear call, values can overlap the other calls; inactive means above about -39%
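Luciferase read-out from HCMV-luciferase-infected HFFs (MOI 1 PFU/cell) 72 h post infection at 37C; compounds added after 16 h cell attachment; activity normalized between buffer-only basal and Salinomycin (10uM) inhibitor controls.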
HCV inh: inhibitors of hepatitis C virus infection; 340,000 tested, 3.4% active; Huh7.5.1 HCVcc-Cre infection, luciferase reporter, 44 h; Potency, µM (titrated, usually from 41.8 µM), most hits filed as inhibitors; active means well fitted inhibition curve with a large enough effect; inconclusive means small, poorly fitted or top-dose-only effect, or another doubt; inactive means no such curve, though single readings can be large or run the other way
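Reporter virus HCVcc-Cre (~0.5 moi) infects cells exposed to compound; seeding density 1,000 cells/well with 4 h settling beforehand. Luminescence, 15 sec read, taken 44 h post-infection following a 15 min RT substrate incubation.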
MARV entry inh: blocks Marburg virus binding to or entry into cells | Marburg virus pseudotyped entry inhibition, cell reporter | 300,000 tested, 1.8% active | AID 540276 | Potency, µM (highest dose often 37.8 µM), most hits filed as inhibitors; calls by dose curve; tested in HEK293 cells
Lassa entry inh: blocks Lassa virus binding to or entry into cells; AID 540256; Potency, µM (doses to about 37.9 µM), actives largely listed as inhibitors; Lassa virus pseudotype entry inhibition, cell reporter; 300,000 tested, 1.2% active; calls by dose curve; tested in HEK293 cells; further: nearly all actives have a fitted effect of over 50% in size
A number is an active result; i = inactive; ? = inconclusive; nt = not tested or not shown. A selection: hits, their analogues and other compounds. The true share with any hit is near 8%.

SMILES	SARS PLpro yeast	FMDV antiviral	HCMV antiviral	HCV inh	MARV entry inh	Lassa entry inh
CC1CCc2nc3ccccc3c(C(=O)OCC(=O)N(C)C3CCS(=O)(=O)C3)c2C1 (stereo not drawn)	i	i	i	?	i	i
Cc1ccc(NC(=O)c2cnc(SCC(=O)N3CCCc4ccccc43)n(C)c2=O)cc1	nt	i	?	nt	nt	i
COc1ccc(N/C=C(\C#N)c2ccc(OCCCF)cc2)cc1	i	i	-91	?	?	i
COc1ccc(-c2nn(-c3ccccc3)cc2C(=O)NC(=S)NNC(=O)c2ccncc2)cc1	i	i	-91.7	i	nt	nt
COc1ccc(CN2COc3ccc4c(C)cc(=O)oc4c3C2)cc1	nt	i	i	nt	nt	i
O=C(COC(=O)c1ccc(S(=O)(=O)N2CCOCC2)cc1)Nc1nc(-c2ccccc2)cs1	i	i	i	i	i	i
COc1ccc(OCC(=O)OCc2cc(=O)n3cc(C)sc3n2)cc1	nt	i	i	nt	nt	i
O=C(CSc1nc(-c2cccs2)cc(C(F)(F)F)n1)NCc1ccccc1	i	i	i	4µM	i	i
CC(C)C(NC(=O)c1ccccc1F)C(=O)NCC(c1ccco1)N1CCCCC1 (stereo not drawn)	i	i	-63.7	i	?	i
CC(C)Sc1nc2c(c(=O)[nH]c(=O)n2C)n1CC(O)COc1ccccc1 (stereo not drawn)	i	i	?	i	i	?
COc1cc(=O)n2c(c1C(=O)N(C)Cc1ccsc1)CCN(Cc1c(C)nc3sccn13)CC2	nt	i	nt	nt	nt	nt
O=C(O)C1C(c2ccccc2)C(C(=O)OCCCO)C1c1ccccc1 (stereo not drawn)	i	i	i	i	i	i
CCN1C(=O)CC(c2ccccc2)N(C2CCCC2)c2nc(Nc3ccc(C(=O)NC4CCN(C)CC4)cc3OC)ncc21 (stereo not drawn)	i	i	nt	8.9µM	nt	nt
COC(=O)c1cn(C(=O)c2ccc(F)cc2)c2ccccc12	i	i	i	i	nt	nt
Cc1ccccc1OCC(=O)OCc1cc(=O)n2nc(C3CCCCC3)sc2n1	nt	i	i	nt	nt	i
C=C(C)Cn1c(=O)c2c(nc3n2CCN3c2cccc(Cl)c2C)n(C)c1=O	i	22µM	i	?	i	i
CCOC(=O)Cn1c2c(c(=N)c3c1CCC3)CCC2	i	i	i	i	i	i
CC(C)C(=O)N1N=C(c2ccc(NS(C)(=O)=O)cc2)CC1c1cccs1 (stereo not drawn)	i	i	i	?	?	?
CC(=O)c1cccc(NC(=O)CCc2nc3cccnc3n2Cc2cccs2)c1	nt	i	i	nt	?	i
O=C(Nc1ccc(-c2cn3cccnc3n2)cc1)c1ccccc1F	nt	i	i	nt	nt	i
O=C(O)c1cn(-c2ccccc2)nc1-c1ccncc1	i	i	i	i	i	i
CCC(C)Nc1nc(N)c([N+](=O)[O-])c(Nc2ccccc2OC)n1 (stereo not drawn)	i	?	?	12.6µM	i	?
C/C(=C\C(=O)c1ccccc1)Nc1ccc2c(c1)OCO2	i	i	i	3.2µM	i	i
Cc1ccc(N(C)S(=O)(=O)c2cccc(C(=O)N(C)Cc3cnn(-c4ccccc4)c3)c2)cc1	i	?	-67	?	?	?
C[C@H](NC(=O)c1nc[nH]c1C(=O)N1CCNCC1)C(=O)OC(C)(C)C	i	i	-65.4	i	nt	nt
SMILES	SARS PLpro yeast	FMDV antiviral	HCMV antiviral	HCV inh	MARV entry inh	Lassa entry inh
FC(F)(F)c1ccccc1-c1ccc2ncnc(NC3CCNCC3)c2c1	nt	i	nt	nt	nt	nt
COc1ccc(-c2nn(-c3ccccc3)cc2C(=O)NC(=S)N2CCOCC2)cc1OC	i	i	-96.5	i	nt	nt
CCOC(=O)c1cc(-c2cccs2)nc2c1c(C)nn2-c1ccccn1	i	i	-86.3	10µM	?	i
CCCNS(=O)(=O)c1ccc(CCC(=O)Nc2cc(Cl)ccc2Oc2ccccc2)cc1	i	?	i	10µM	?	?
CC1(C)C=Cc2cc(-c3coc4cc(O)cc(O)c4c3=O)cc(O)c2O1	nt	i	-61	11µM	nt	nt
COc1ccccc1NC(=O)C1CCN(c2cnccn2)CC1	nt	i	i	nt	i	i
Cc1nn(CC(=O)Nc2ccccn2)c(=O)c2ccccc12	i	i	i	i	i	i
CN(Cc1ccccc1)S(=O)(=O)c1cc(Br)cc2c1N(C(=O)C1CC1)CC2	nt	i	-70.6	nt	i	?
